High-throughput results deposited in PubChem BioAssay by National Center for Advancing Translational Sciences (NCATS).
A selection: hits, their analogues and other compounds. The true share with any hit is near 2.2%.
mIDH1 inhibitor: human IDH1 R132H inhibition; O75874; IDH1-R132H enzyme, NADPH consumption, diaphorase/resazurin fluorescence; Potency, µM (top dose mostly 76.6 µM), hits mostly inhibitors; 390,000 tested, 0.093% active; AID 602179; also: nearly all actives have a fitted effect of over 65% in size
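IDH1-R132H (0.5 ug/mL dispensed) in pH 7.5 Tris buffer was preincubated 30 min with compound, then given a substrate mix of 0.016 mM NADPH and 2 mM alpha-KG for 80 min at room temperature; remaining NADPH was read by diaphorase/resazurin fluorescence.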
IL-2 act: activates IL-2 in a cell-based reporter assay | IL-2 activation reporter assay, cell-based qHTS; stimulated with anti-CD3/CD4/CD28 beads; in transgenic mouse T cells | activation, % (series mostly up to about 46 µM) | 360,000 tested, 0.065% active; in the data active = activation above about 50%; inconclusive = mostly about 30% to 49%
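Quantitative HTS in unstimulated transgenic mouse T cells, with memory T cells as non-tolerant control and PMA/ionomycin as tolerance-bypass control. Compound pretreatment lasted 60 minutes before 18 h bead stimulation; EGFP/DsRed fluorescence read.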
TrxR1 substrate: is turned over as a substrate by rat TrxR1. O89049. 390,000 tested, 0.01% active. Potency, µM (doses to about 114 µM). purified TrxR1 substrate turnover, NADPH consumption readout; also: nearly all actives have a fitted effect of over 50% in size
Target sequence (O89049 whole entry, looked up): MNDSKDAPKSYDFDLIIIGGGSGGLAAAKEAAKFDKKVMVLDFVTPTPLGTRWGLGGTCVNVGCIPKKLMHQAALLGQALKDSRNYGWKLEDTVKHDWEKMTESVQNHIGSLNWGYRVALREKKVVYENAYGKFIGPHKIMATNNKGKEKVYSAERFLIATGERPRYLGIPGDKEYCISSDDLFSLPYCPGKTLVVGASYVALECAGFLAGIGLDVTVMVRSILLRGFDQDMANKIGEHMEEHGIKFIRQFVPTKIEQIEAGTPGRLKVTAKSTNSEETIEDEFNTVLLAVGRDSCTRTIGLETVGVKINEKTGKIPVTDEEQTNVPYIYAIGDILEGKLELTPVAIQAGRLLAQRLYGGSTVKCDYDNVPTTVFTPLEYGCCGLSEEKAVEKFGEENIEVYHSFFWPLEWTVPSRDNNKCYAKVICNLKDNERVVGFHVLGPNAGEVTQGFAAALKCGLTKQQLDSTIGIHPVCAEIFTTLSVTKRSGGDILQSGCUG
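Rat TrxR1, dispensed at 90 nM, was prereduced with 400 uM NADPH (final) for 5 min at ~22 deg C, then incubated with compound 15 min before 400 uM selenite. A first-read NADPH fluorescence drop versus no-compound background flagged substrates.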
Giardia killer: kills Giardia lamblia; Giardia lamblia trophozoite viability; activity change, % at 7.66 µM, hits read low; 340,000 tested, 0.15% active; AID 540267; in the data active = activity change below about -80%; inconclusive = between about -30% and that limit;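 also: parasites exposed to compound for two days anaerobically before the ATP read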
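Compounds were tested on trophozoites seeded at 100 cells/well and held 48 hrs at 37 deg C anaerobically. An ATP-based luminescent kit measured the remaining live cells.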
TrxR1 inh: blocks rat thioredoxin reductase 1 | O89049 | 390,000 tested, 1% active | Potency, µM (highest dose often 114 µM), usual class: inhibitors | recombinant rTrxR1, NADPH fluorescence consumption, selenite substrate; also: nearly all actives have a fitted effect of over 65% in size
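Rat TrxR1 (90 nM in the dispensed reagent) was pre-reduced with 400 uM NADPH for 5 min at room temperature, then incubated with compound for 15 min. After 400 uM selenite was added, NADPH fluorescence (Ex 340/Em 450 nm) was followed for 8 min.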
BRCA1 expr up: activators of BRCA1 expression. MCF7-BRCA1-FFLuc reporter, luminescence, 48 h; response scale: scaled: vehicle 0%, 10 µM genistein 100%. Potency, µM (highest dose often 46.1 µM), most hits filed as activators. 380,000 tested, 1.1% active. AID 624202; also: nearly all actives have a fitted effect of over 80% in size
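Quantitative HTS in MCF7 cells stably reporting BRCA1 expression via firefly luciferase. Compound treatment lasts 48 h at 37 °C in phenol-red free MEM. Activation is expressed relative to genistein at 10 microM and DMSO.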
Each line names hits and unclear results; the compound was inactive in the other large screens. Unless noted, calls follow the shape of the dose curve; as a rule, active = well fitted curve in the direction sought with a large enough effect; inconclusive = small, poorly fitted or top-dose-only effect, or another doubt; inactive = no such curve, though single readings can be large; an effect the other way counts as inactive or inconclusive.

Cc1cc(OCC(=O)Nc2ccc(C(=O)OC3CCCCC3)cc2)cc(C)c1Cl	none (no result: mIDH1 inhibitor, IL-2 act, Giardia killer, BRCA1 expr up)
Cc1cc2c(n1-c1ccc(C(=O)NCCc3ccc(Cl)cc3)cc1)CCC(C)C2 (stereo not given)	none (no result: IL-2 act, Giardia killer, BRCA1 expr up)
CCS(=O)(=O)c1ncc(Cl)c(C(=O)N(Cc2ccccc2)c2ccc(OC)cc2)n1	TrxR1 inh 3.5µM (no result: IL-2 act, Giardia killer, BRCA1 expr up)
Cc1ccc(NC(=O)CN2C(=O)COc3ccc(S(=O)(=O)N4CCCC4)cc32)cc1C	none
COc1cc(C)nc(N2CCCC(C(=O)NC3CCC(C)CC3)C2)n1 (stereo not given)	BRCA1 expr up 3.5µM
CCN(CC)C(=O)C1=C(C)Nc2nc3ccccc3n2C1c1ccc(Br)cc1 (stereo not given)	none (no result: IL-2 act, Giardia killer)
O=C(CSc1ccccc1)N1CCc2ccccc21	BRCA1 expr up inconclusive
Cc1cc(C(=O)COC(=O)c2ccc(Cl)c(S(N)(=O)=O)c2)c(C)n1C1CC1	BRCA1 expr up 11µM
CCOc1ccc(NC(=O)c2ccccn2)cc1	Giardia killer -93.3, BRCA1 expr up inconclusive
O=C(NCCO)C(=O)Nc1cc2c3c(c1)CC(=O)N3CCC2	none
C#CCOCCOCCOCCNc1nc(N2CCN(C(=O)[C@H](CCCCN)n3cc(C(N)CC(C)C)nn3)CC2)nc(N2CCN(C(=O)[C@H](CCC(=O)O)n3cc(C(N)[C@H](C)CC)nn3)CC2)n1 (stereo not given in full)	TrxR1 inh 18µM
Cc1cc(N2CCN(C)CC2)nc2ccc(NC(=S)N3CCCCC3)cc12	none
Cc1oc(-c2ccccc2)nc1CSc1nnc(C)n2c1cc1sccc12	none (no result: IL-2 act, Giardia killer, BRCA1 expr up)
CCn1c(CCCOc2ccc(Cl)cc2Cl)n[nH]c1=S	BRCA1 expr up 6.31µM
COCCN(C(=O)c1ccccc1F)c1nc(-c2ccc(OC)cc2)cs1	none
Cc1cc(C(=O)CSc2ncccn2)c(C)n1-c1cccc(F)c1	BRCA1 expr up inconclusive
CCSc1ncc(Cl)c(C(=O)N(Cc2ccccc2)Cc2ccco2)n1	none (no result: mIDH1 inhibitor, IL-2 act, Giardia killer, BRCA1 expr up)
C/C(=N\Nc1ncc(Cl)cc1Cl)c1ccc2c(c1)OCO2	BRCA1 expr up 5.6µM
CC(=O)SC1CC(=O)N(c2c(C)cccc2C)C1=O (stereo not given)	none
O=C(CSc1ccsc1[N+](=O)[O-])NC1CCCC1	Giardia killer -90, TrxR1 inh inconclusive
Cc1ccccc1C(=O)Nc1nc2nc(-c3ccccc3)cc(=O)n2[nH]1	none (no result: IL-2 act, Giardia killer, BRCA1 expr up)
COc1ccc(CC(=O)N2CCc3ccccc3C2)cc1	none
CN1CCc2nc(SCC(=O)Nc3cccc(F)c3)c(C#N)c(-c3cccs3)c2C1	TrxR1 inh 5µM
O=C(Nc1ccc(N2CCCCC2)cc1)c1cccnc1Cl	BRCA1 expr up 10µM
CC(C)(C)c1cc(NCCCn2ccnc2)n2ncc(-c3ccc(Cl)cc3)c2n1	none
COc1ccc(-n2c(C)cc(/C=C3\SC(=S)NC3=O)c2C)cc1	BRCA1 expr up inconclusive
Cc1ccc2cc(CCl)c(Cl)nc2c1	TrxR1 inh 44.7µM
Cc1ccc(C)c(CNC(=O)c2cnc3sc(N4CCCC4)nn3c2=O)c1	none (no result: IL-2 act, Giardia killer, BRCA1 expr up)
S=c1[nH]cnc2sc(-c3ccccc3)cc12	BRCA1 expr up 11.2µM
CCOC(=O)c1ccc(-n2c(CN3CCC(O)CC3)nc3ccc([N+](=O)[O-])cc3c2=O)cc1	TrxR1 inh 50µM
Cn1c(=O)c(=O)n(C)c2cc(N3CCCC3)c(NS(=O)(=O)c3ccc(Cl)cc3)cc21	TrxR1 inh 35µM
CCOc1ccc(NC(=O)CNC(=O)Cc2ccccc2)cc1	none
CC(=O)c1ccc(NC(=O)CSc2nccn2Cc2ccc3c(c2)OCO3)cc1	none (no result: IL-2 act, Giardia killer, BRCA1 expr up)
CN(CCC#N)C(=O)COC(=O)c1c2c(nc3ccccc13)/C(=C/c1ccco1)CC2	TrxR1 inh 5.6µM, BRCA1 expr up inconclusive
O/N=C/c1ccccc1OCc1ccc(Cl)cc1	BRCA1 expr up 11.2µM
O=C(c1ccco1)N(CCC(c1ccccc1)c1ccco1)Cc1ccco1 (stereo not given)	TrxR1 inh inconclusive
CCN(CC)c1ccc(/C=C2/SC(=O)N(C(C)C)C2=O)o1	TrxR1 inh 3.2µM
